Only some compounds are listed: those with a hit (about 5.9% of all), similar ones and a draw of the others.
Rtt109 HAT inh – C. albicans Rtt109 histone acetyltransferase inhibition; purified Rtt109/Vps75, ThioGlo CoA-SH fluorescence, 4 h; inhibition, % at 34.9 µM; 330,000 compounds, 0.16% hits; AID 540336;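 active = inhibition of at least 50% in every replicate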
ABHD5 PLIN5 PPI – inhibitors of human ABHD5-perilipin-5 interaction; Q00G26+Q8WTS1; Split G. princeps luciferase complementation, luminescence, 4 h; inhibition, % at 4 µM; 360,000 compounds, 0.78% hits; AID 602281;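 active = inhibition above the mean inhibition across every tested compound plus 3 SD, cut at about 22% in these data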
ALR inh – human ALR oxidase inhibition via reduced H2O2; 290,000 compounds, 3.8% hits; purified ALR, DTT oxidation, H2O2 HRP-luminol luminescence; inhibition, % (concentration not given with the values); AID 485317; P55789;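 active = mean replicate inhibition above about 79%, with every replicate also reaching it, limit read from the data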
PRMT1 FP inh – PRMT1 (human) inhibition, primary screen. Q99873. recombinant PRMT1, activity-based probe fluorescence polarization. inhibition, % at 2.79 µM. 370,000 compounds, 1.3% hits;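 active = inhibition above about 21% made by adding two undisclosed values, limit read from the data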
rCAG RNA binder – molecules binding r(CAG) RNA repeats; 370,000 compounds, 1.3% hits; inhibition, % at 3 µM; r(CAG) RNA repeat, TO-PRO-1 dye displacement fluorescence;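 active = inhibition above the plate cutoff, the mean of all test compounds on that plate plus 3 SD, cut at about 35% in these data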;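 also: higher means more dye released from RNA so lower well fluorescence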
LANA-H2B inh – blocks KSHV LANA binding to histone H2A/H2B; AID 2629; cell-free LANA-H2A/H2B peptide, fluorescence polarization; inhibition, % (concentration not given with the values); 320,000 compounds, 0.6% hits; in the data active = inhibition mostly above about 10%, no sharp cut-off; inactive = mostly below about 6.7%
Each line names hits and unclear results; the compound was inactive in the other large screens.

CC(=O)c1ccc(NS(=O)(=O)c2ccc(C)cc2)cc1	none
CCN(C(=O)CN1C(=O)NC(c2ccccc2)(c2ccc(C)c(C)c2)C1=O)C1CCS(=O)(=O)C1 (stereo not given)	none
COc1ccc(N2CCN(CCNS(=O)(=O)c3ccc(Br)s3)CC2)cc1	none (no result: Rtt109 HAT inh, ABHD5 PLIN5 PPI, ALR inh, LANA-H2B inh)
CC(=O)c1ccc(N2CCN(S(=O)(=O)c3cc4c(cc3C)NC(=O)CO4)CC2)cc1	none (no result: LANA-H2B inh)
COC(=O)[C@]12C[C@H](CC(=O)NCc3ccc(OC)c(OC)c3)C(=O)N(CCc3ccc(OC)c(OC)c3)C1=C[C@H](C(C)(C)C)O[C@@H]2C	none (no result: Rtt109 HAT inh, ABHD5 PLIN5 PPI, ALR inh, LANA-H2B inh)
COC(=O)[C@]12C[C@H](CC(=O)NCc3ccc(C)o3)C(=O)N(Cc3ccccc3)C1=C[C@H](C1CCCC1)O[C@@H]2C	PRMT1 FP inh 22 (no result: Rtt109 HAT inh, ABHD5 PLIN5 PPI, ALR inh, LANA-H2B inh)
COc1ccc(N2CCN(C(CNC(=O)COc3ccccc3)c3ccco3)CC2)cc1 (stereo not given)	ALR inh 89
COC(=O)C1(Cc2ccc(O)c(CC3OC3(C)C)c2)OC(=O)C(O)=C1c1ccc(O)cc1 (stereo not given)	ALR inh 98
CCc1nc(Nc2ccccc2O)c2oc3ccccc3c2n1	none
CCN(CC)c1ccc(NC(=O)c2nc3nc(C)cc(C(F)F)n3n2)cc1	ALR inh 99
Nc1nc(-c2ccc3ccccc3c2)cs1	ALR inh 98
O=C(O)c1ccccc1/C=N/n1c(C2CCCCC2)n[nH]c1=S	ALR inh 98
CC(=O)Nc1ccc(N2CCCCC2)cc1	ALR inh 99
Cc1ccc(OCc2nc3ccccc3n2C(C)C(=O)Nc2c(C)cccc2C)cc1 (stereo not given)	none (no result: Rtt109 HAT inh, ALR inh, LANA-H2B inh)
COCCNC(=S)N/N=C(\C)CCc1ccc2c(c1)OCO2	none
CCNc1ccc(Br)cc(C(=O)/C=C/c2ccc(Cl)cc2)c1=O	ABHD5 PLIN5 PPI 27 (no result: PRMT1 FP inh, rCAG RNA binder)
Cc1ccc(S(=O)(=O)c2cc(Nc3ccccc3)ccc2O)cc1	ALR inh 100
O=S(=O)(c1ccc(F)cc1)N1CCN=C1SCc1cccnc1	ALR inh 98
CN(c1ccc(O)cc1)c1nc(-c2ccccc2)cs1	LANA-H2B inh active
COCCn1c(SCC(=O)c2ccc(Cl)cc2)nnc1C(C)C	ALR inh 91
CCOC(=O)CN1C(=O)S/C(=C\c2ccc(-c3ccc(C(=O)O)c(Cl)c3)o2)C1=O	none
O=C(N[C@@H](Cc1cccnc1)C(=O)N1CCC[C@H]1C(=O)NCc1ccccc1)c1ccccc1	none (no result: Rtt109 HAT inh, ABHD5 PLIN5 PPI, ALR inh, LANA-H2B inh)
COc1ccc(C[N+]2=C(N)N[C@@]3(C=C(C)Cn4c(=O)n(-c5ccccc5)c(=O)n43)C2)c(OC)c1	none (no result: Rtt109 HAT inh, ABHD5 PLIN5 PPI, ALR inh, LANA-H2B inh)
O=C(OCc1ccccc1)N1CCC2CC1c1ccc(N3CCN(Cc4ccc5c(c4)OCO5)CC3)cc12 (stereo not given)	none (no result: Rtt109 HAT inh, ALR inh, LANA-H2B inh)
CCc1cc(C(=O)c2ccccc2)c(N)s1	ALR inh 99
CCn1c(CS(=O)Cc2ccc(Cl)cc2Cl)nnc1SCc1c(Cl)cccc1Cl (stereo not given)	ALR inh 99.0 (no result: PRMT1 FP inh, rCAG RNA binder)
C=CCn1c(N)cc(=O)nc1SCC(=O)Nc1ccc(C(=O)OC)cc1	ALR inh 99
CC[C@@H](C)[C@@H]1CN([C@@H](CN2CCC[C@H]2CN2C(N)=NC[C@H]2CC(C)C)C(C)C)C(=N)N1CCc1ccc(Cl)c(Cl)c1	none (no result: ALR inh, LANA-H2B inh)
O=C(C1CCCN1S(=O)(=O)c1ccccc1[N+](=O)[O-])N1CCc2ccccc2C1 (stereo not given)	none (no result: Rtt109 HAT inh, ABHD5 PLIN5 PPI, ALR inh, LANA-H2B inh)
CC(/C=C1\SC(=S)N(C(C(=O)O)c2ccccc2)C1=O)=C\c1ccccc1 (stereo not given)	Rtt109 HAT inh 66
O=C(NNC(=S)NCc1ccco1)c1ccc(Cl)s1	none
COc1ccc(C(=O)NC(=S)NNC(=O)c2cnccn2)cc1OC	ALR inh 98
COc1ccc(CNC(=O)C2CC(=O)N(C3CCCCC3)C2)cc1 (stereo not given)	none
NC(=O)c1ccc(-n2nnnc2Oc2ccccc2C(=O)N2CCOCC2)cc1	none
Cc1ccccc1CN1[C@@H](CC(C)C)COc2cc(Br)ccc2S1(=O)=O	none (no result: Rtt109 HAT inh, ABHD5 PLIN5 PPI, ALR inh, LANA-H2B inh)
CCOC(=O)[C@]12CCC=C1N(Cc1ccco1)C(=O)[C@H](CC(=O)NCc1ccc(C)o1)C2	none (no result: Rtt109 HAT inh, ALR inh, LANA-H2B inh)
Cc1c(C(=O)OCCOC(C)C)[nH]c2c1C(=O)CC(c1ccco1)C2 (stereo not given)	ABHD5 PLIN5 PPI 30 (no result: ALR inh, PRMT1 FP inh, rCAG RNA binder)
COc1cc(/C=C(\C#N)C(=O)c2c[nH]c3ccccc23)cc(OC)c1O	ALR inh 99.4
CCc1nccn1CC(=O)c1ccc(O)c(O)c1	none (no result: Rtt109 HAT inh, ABHD5 PLIN5 PPI, ALR inh, rCAG RNA binder, LANA-H2B inh)
CC(C)C[C@@H]1COc2cccc(NC3CC3)c2S(=O)(=O)N1	none (no result: Rtt109 HAT inh, ABHD5 PLIN5 PPI, ALR inh, LANA-H2B inh)
O=C(CSc1nc(NS(=O)(=O)c2ccccc2)cc(=O)[nH]1)Nc1ccccc1C(F)(F)F	none
CC(C)OC(=O)Cn1cnc2ccc(Br)cc2c1=O	ALR inh 89
COc1ccccc1Cc1c(-c2cccc(Br)c2)nc2c(C)cc(Br)cn12	none (no result: Rtt109 HAT inh, ALR inh, LANA-H2B inh)
COC(=O)c1ccc(C2C(C(=O)c3ccc(C)o3)=C(O)C(=O)N2c2cc(C)on2)cc1 (stereo not given)	ALR inh 91
